From PubChem
HP1b chromo inh: HTS for Inhibitors of HP1-beta Chromodomain Interactions with Methylated Histone Tails. Chromobox protein homolog 1 (Homo sapiens), P83916. AlphaScreen HP1-beta / biotin-H3K9me3 peptide binding. 390,000 tested, 0.56% active. Potency, µM (doses to about 114 µM), hits mostly inhibitors; also: nearly all actives have a fitted effect of over 70% in size
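HP1-beta protein (50 nM final) preincubated 30 min at room temperature with biotinylated H3(1-18)K9me3 peptide (50 nM) in PBS pH 7.4, 0.01% Tween-20, then compound added for 30 min. AlphaScreen streptavidin donor/nickel chelate acceptor beads (10 ug/mL final), 30 min dark, luminescence read.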
JMJD2A Tudor: qHTS Assay for Inhibitors of JMJD2A-Tudor Domain. 390,000 tested, 4.4% active. AlphaScreen JMJD2A-Tudor / H3K4me3 peptide binding. Lysine-specific demethylase 4A (Homo sapiens), O75164. Potency, µM (titrated, usually from 114 µM), actives largely listed as inhibitors. AID 504339, 2011; also: nearly all actives have a fitted effect of over 50% in size
Target sequence (O75164 whole entry, looked up, the tested form may be a part): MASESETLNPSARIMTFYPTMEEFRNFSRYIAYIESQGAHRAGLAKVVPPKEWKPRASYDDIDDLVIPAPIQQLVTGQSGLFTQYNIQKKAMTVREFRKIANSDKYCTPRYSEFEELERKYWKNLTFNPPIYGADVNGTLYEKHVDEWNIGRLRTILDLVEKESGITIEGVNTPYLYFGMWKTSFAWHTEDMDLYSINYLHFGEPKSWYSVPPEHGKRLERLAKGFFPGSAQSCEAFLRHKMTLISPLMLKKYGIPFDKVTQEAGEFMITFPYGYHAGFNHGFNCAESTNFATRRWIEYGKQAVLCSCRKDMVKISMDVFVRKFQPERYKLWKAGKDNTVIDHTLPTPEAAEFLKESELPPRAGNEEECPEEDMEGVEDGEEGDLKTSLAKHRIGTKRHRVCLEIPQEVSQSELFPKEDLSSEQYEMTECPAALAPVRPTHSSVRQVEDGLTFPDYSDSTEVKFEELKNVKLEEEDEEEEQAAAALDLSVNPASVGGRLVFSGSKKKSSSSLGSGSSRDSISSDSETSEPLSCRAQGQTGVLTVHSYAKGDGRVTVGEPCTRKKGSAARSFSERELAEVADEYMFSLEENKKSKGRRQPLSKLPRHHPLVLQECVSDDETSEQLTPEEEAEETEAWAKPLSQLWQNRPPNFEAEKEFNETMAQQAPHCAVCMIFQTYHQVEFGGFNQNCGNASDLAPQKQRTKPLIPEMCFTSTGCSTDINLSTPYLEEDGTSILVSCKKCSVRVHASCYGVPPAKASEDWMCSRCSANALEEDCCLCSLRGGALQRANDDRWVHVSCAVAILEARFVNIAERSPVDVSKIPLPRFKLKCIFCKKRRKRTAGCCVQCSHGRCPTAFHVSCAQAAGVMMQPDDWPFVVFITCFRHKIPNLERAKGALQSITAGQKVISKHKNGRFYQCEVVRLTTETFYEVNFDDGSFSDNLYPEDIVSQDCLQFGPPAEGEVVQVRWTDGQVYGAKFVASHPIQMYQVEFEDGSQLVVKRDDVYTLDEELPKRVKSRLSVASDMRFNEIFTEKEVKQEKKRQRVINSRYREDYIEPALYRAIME
G9a block: qHTS Assay for Inhibitors of Histone Lysine Methyltransferase G9a. Histone-lysine N-methyltransferase EHMT2 (Homo sapiens), Q96KQ7. G9a H3K9 monomethylation, AlphaScreen, 2 h. Potency, µM (top dose mostly 102 µM), most hits filed as inhibitors. 350,000 tested, 8.8% active; also: nearly all actives have a fitted effect of over 75% in size
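Signal arises when biotinylated H3K9 peptide, once monomethylated, bridges streptavidin donor and antibody-captured acceptor beads. Enzyme at 20 nM was preincubated 15 min with test compounds; peptide 500 nM and SAM 20 uM then reacted for 2 h.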
L3MBTL1 block: qHTS Assay for the Inhibitors of L3MBTL1 | 230,000 tested, 0.66% active | AlphaScreen L3MBTL1–H3K9me1 peptide binding | Lethal(3)malignant brain tumor-like protein 1 (Homo sapiens), Q9Y468 | Potency, µM (highest dose often 57.1 µM), most hits filed as inhibitors; also: nearly all actives have a fitted effect of over 60% in size
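First, the protein-peptide complex forms for 30 min at room temperature (L3MBTL1 50 nM, biotinylated H3K9me1 peptide 75 nM). Next, compounds are pin-transferred and incubated 30 min. Finally, AlphaScreen beads are added and read after 30 min.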
BAZ2B block: qHTS Assay for Inhibitors of BAZ2B; AlphaScreen BAZ2B-H3K14Ac peptide displacement; Potency, µM (highest dose often 114 µM), actives largely listed as inhibitors; Bromodomain adjacent to zinc finger domain protein 2B (Homo sapiens), Q9UIF8; 360,000 tested, 4.4% active; also: nearly all actives have a fitted effect of over 60% in size
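Complex of BAZ2B and biotin-H3K14Ac (50 nM apiece) forms over 30 min at RT, then faces library compounds up to 110 uM for another 30 min; AlphaScreen beads added, 20 min dark incubation, luminescence read.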
Of the large screens only hits and unclear results are named; the others gave an inactive call. Hits are enriched below; roughly 11% of the tested compounds scored in any of these assays. Calls follow the shape of the dose curve; as a rule, active = well fitted inhibition curve with a large enough effect; inconclusive = small, poorly fitted or top-dose-only effect; inactive = no such curve, though single readings can be large or run the other way.

Cc1ccc(NS(=O)(=O)c2ccc3c(c2)NC(=O)CC(=O)N3)cc1C	none
CCOC(=O)C1CCN(Cc2ccc(OC)cc2OC)CC1	HP1b chromo inh inconclusive, JMJD2A Tudor 1.78µM, G9a block inconclusive, BAZ2B block inconclusive
O=C(Nc1cc(=O)[nH]c2ncnn12)c1ccc(Cl)cc1Cl	JMJD2A Tudor 79µM, G9a block 8.9µM
CN(C)c1ccc(CNC(=O)CCNS(=O)(=O)c2cc(Br)cnc2N)cc1	JMJD2A Tudor 31.6µM, G9a block 35.5µM (no result: L3MBTL1 block)
N#Cc1c(NC(=O)CSc2n[nH]c(Cc3ccccc3)n2)oc(-c2ccccc2)c1-c1ccccc1	JMJD2A Tudor inconclusive, G9a block 3.5µM
COCCCNCCCOc1ccc(C)cc1Br	JMJD2A Tudor 3.55µM, G9a block inconclusive, BAZ2B block 50.1µM
CC(=O)c1sc(N/N=C\c2ccc(N(C)C)cc2)nc1C	none
CC(=O)c1ccc(Nc2nc3ccccc3nc2NS(=O)(=O)c2cccs2)cc1	none (no result: L3MBTL1 block)
CC/C(=N/Nc1cccc(C)c1)c1cnnc(SC)n1	JMJD2A Tudor 56µM, G9a block 7.1µM
O=C(CN1C(=O)COc2ccc(S(=O)(=O)N3CCCCCC3)cc21)Nc1cccc(Cl)c1	none (no result: L3MBTL1 block)
Cn1c(=O)[nH]c2cc(-c3noc(-c4ccc(F)cc4)n3)ccc21	none (no result: L3MBTL1 block)
Cc1ccc2[nH]c(C)c(/C=N/Nc3nc4ccccc4s3)c2c1	JMJD2A Tudor 45µM, G9a block inconclusive, BAZ2B block inconclusive
CN(C(=S)NC1=CCS(=O)(=O)C1)C1CCCCC1	G9a block 10µM (no result: L3MBTL1 block)
CCC1(C)CN=C(c2ccccc2)NC1 (stereo unspecified)	JMJD2A Tudor 35µM (no result: G9a block, L3MBTL1 block, BAZ2B block)
CC(=O)Nc1ccc(S(=O)(=O)NNC(=S)NCC2CCCO2)cc1 (stereo unspecified)	JMJD2A Tudor inconclusive, G9a block 31.6µM (no result: L3MBTL1 block)
Cc1oc2ncn(CC(C)C)c(=O)c2c1C(=O)NCc1cccc(Cl)c1	none (no result: L3MBTL1 block)
CC(=O)C(Sc1nn(C)c(=S)s1)C(=O)Nc1ccccc1 (stereo unspecified)	HP1b chromo inh inconclusive, JMJD2A Tudor 50µM, G9a block 3.5µM, BAZ2B block inconclusive
Cc1ccc([N+](=O)[O-])c(NC(=O)COC(=O)C2CC3CCCC(C2)C3=O)c1C (stereo unspecified)	G9a block 79.4µM (no result: L3MBTL1 block)
O=C(NCc1ccco1)c1nn2c(C(F)(F)F)cc(-c3cccs3)nc2c1Br	G9a block 50µM, BAZ2B block inconclusive (no result: L3MBTL1 block)
CN1CCC(NC(=O)c2cccc(Oc3ccccc3)c2)CC1	none (no result: G9a block, L3MBTL1 block)
COc1ccc(CC(=O)N2CCc3cc(OC)c(OC)cc3C2COc2cc(C)cc(C)c2)cc1OC (stereo unspecified)	JMJD2A Tudor inconclusive, G9a block inconclusive, BAZ2B block inconclusive (no result: L3MBTL1 block)
N#Cc1ccc(C(=O)N2CCN(S(=O)(=O)c3ccc(Br)s3)CC2)cc1	G9a block inconclusive, L3MBTL1 block inconclusive
Cc1ccc(-c2noc(-c3ccc(NCc4ccco4)c([N+](=O)[O-])c3)n2)cc1	none (no result: L3MBTL1 block)
NC(=O)C1CCN(c2cc(Cl)nc(N)n2)CC1	JMJD2A Tudor 10µM
Nc1nnnn1/N=C/c1cc(Cl)ccc1O	none (no result: L3MBTL1 block)
CCOc1cc(N2CCOCC2)c(OCC)cc1NC(=O)c1ccc2ccccc2n1	HP1b chromo inh inconclusive, JMJD2A Tudor 22.4µM, G9a block 17.8µM, BAZ2B block 15.8µM
COc1ccc(-c2sc(Nc3ccccc3)n[n+]2C)c(C)c1C	none (no result: G9a block)
Cc1ccc(S(=O)(=O)c2c(C)nn(-c3ccccc3)c2OC(=O)c2ccco2)cc1	JMJD2A Tudor 79.4µM, G9a block inconclusive
CN(C)C(N)=NCCC[C@H](N)C(=O)O	JMJD2A Tudor 89.1µM (no result: L3MBTL1 block, BAZ2B block)
Cc1ccccc1NC(=S)N/N=C/C(C)c1ccccc1 (stereo unspecified)	JMJD2A Tudor inconclusive, G9a block 22µM
NS(=O)(=O)c1ccc(-c2ccc(/C=C3\NC(=S)NC3=O)o2)cc1	HP1b chromo inh inconclusive, JMJD2A Tudor 25µM, G9a block 8.9µM, L3MBTL1 block 13µM, BAZ2B block 50µM
O=C(CSc1cn(CCNC(=O)c2ccccc2)c2ccccc12)NCC1CCCO1 (stereo unspecified)	none (no result: L3MBTL1 block)
CN(C)c1ccc(CNC(=O)Cc2ccc(NC(=O)N3CCCCc4ccccc43)cc2)cc1	JMJD2A Tudor 50.1µM, G9a block 12.6µM, BAZ2B block 44.7µM (no result: L3MBTL1 block)
COCC(=O)Nc1ccc(C(C)C)cc1	none (no result: L3MBTL1 block)
CCc1ccc(/C=N/Nc2nn[nH]n2)cc1	JMJD2A Tudor inconclusive, G9a block 10µM, BAZ2B block inconclusive
O=C(c1cc(C(F)(F)F)cc(C(F)(F)F)c1)N1CCC2(CC1)CN(c1ccccc1)C2	none (no result: HP1b chromo inh, JMJD2A Tudor, L3MBTL1 block, BAZ2B block)
Cc1ccccc1C(=O)Nc1nnc(SCc2cc(=O)n3ccccc3n2)s1	none (no result: L3MBTL1 block)
CC(C)CCC(O)(CCC(C)C)C(=O)NNc1ccccc1	G9a block 50.1µM
CCCCn1c(N)c(N(CCOC)C(=O)c2ccc(-c3ccc(C(C)=O)cc3)o2)c(=O)[nH]c1=O	JMJD2A Tudor inconclusive, G9a block 13µM, BAZ2B block 71µM
O=C(O)c1cccc(Nc2nc(C(F)(F)F)nc3ccccc23)c1	L3MBTL1 block inconclusive
CN1C(=O)c2c(sc3c2CCCC3)NC1c1ccccc1O (stereo unspecified)	G9a block inconclusive (no result: HP1b chromo inh, JMJD2A Tudor)
C=CCOc1ccccc1CN(C(=O)CCl)c1ccc2c(c1)OCO2	none (no result: L3MBTL1 block)
CCc1cccc(C)c1NC(=O)CN1C(=O)c2c(c3ccccc3n2C)C1c1ccc(OC)cc1 (stereo unspecified)	none (no result: L3MBTL1 block)
Fc1ccc(-n2c(-c3ccco3)n[nH]c2=S)cc1	JMJD2A Tudor 6.3µM, G9a block inconclusive (no result: L3MBTL1 block)
Cc1ccc(S(=O)(=O)c2c(C)nn(-c3ccccc3)c2OC(=O)c2ccc(Br)o2)cc1	JMJD2A Tudor inconclusive, G9a block inconclusive
O=C(c1ccco1)N1CCC2(CC1)CCN(C(c1ccccc1)c1ccccc1)CC2	none (no result: HP1b chromo inh, JMJD2A Tudor, L3MBTL1 block, BAZ2B block)
OC(CN(Cc1ccccc1)Cc1ccccc1)c1ccccc1 (stereo unspecified)	none (no result: G9a block, L3MBTL1 block, BAZ2B block)
Cc1cccc(OCC(=O)Nc2cc(Cl)ccc2-n2cncn2)c1C	G9a block inconclusive
